# Records with an inconclusive call do not appear. Entries that show only a call come without a potency. Calls of active or inactive are those of the source. The call rests on the fitted dose curve; in most records, active means well fitted inhibition curve with a large enough effect; inconclusive means small, poorly fitted or top-dose-only effect; inactive means flat fitted curve, though single readings scatter.
# Molecular target: Calcium and integrin-binding protein 1 (Homo sapiens) (UniProt Q99828)
# Sequence (Q99828 whole entry, looked up): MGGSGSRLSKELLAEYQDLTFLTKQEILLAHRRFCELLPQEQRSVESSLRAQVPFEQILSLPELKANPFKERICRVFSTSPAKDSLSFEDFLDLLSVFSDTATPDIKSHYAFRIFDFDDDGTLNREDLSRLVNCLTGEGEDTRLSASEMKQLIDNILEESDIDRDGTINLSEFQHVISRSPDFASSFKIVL
# Experiment: Primary qHTS for Identification of Calcium Integrin Binding Protein 1 (CIB1) Competitor (AID 1508620);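 further: GST tagged CIB1 binding a fluorescein labelled alphaIIb integrin peptide tracer; top concentration of the series differs between compounds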
# Conditions: CIB1-GST / FITC-alphaIIb peptide fluorescence polarization; series mostly up to 114 µM
# Outline: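 Fluorescence polarization competition: CIB1-GST (1 uM final) preincubated with compound 15 min at room temperature, then FITC-labeled alphaIIb peptide (100 nM final) added for another 15 min. Polarization read at Ex 480/Em 540.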
row,SMILES,Potency
1,Oc1ccc(/C=C/c2c(F)cccc2F)c2cccnc12,inactive
2,FC(F)(F)c1ccccc1-c1nc(NCc2ccc(-c3cccc4ccccc34)cc2)c2ccccc2n1,inactive
3,O=C1NS(=O)(=O)c2cc(Br)ccc21,inactive
4,N#CN1CCC(NS(=O)(=O)c2ccc(C(F)(F)F)cc2)CC1,inactive
5,COc1ccc(C2Nc3ccccc3C(=O)N2Cc2ccco2)cc1COc1c(C)cc(NC(C)=O)cc1C (stereo not given),inactive
6,CCCCN1C(=O)c2ccccc2C1=O,inactive
7,Cc1ccc(-c2ccc(=O)n(CC(=O)NCCCc3ccccn3)n2)cc1,inactive
8,CC(C)(N)C(=O)Nc1ccc(Cl)cc1C(=O)c1ccc[nH]1,inactive
9,CC(=O)N1CCN(c2ccc(NCc3ccc(-c4ccc(Br)cc4)o3)cc2)CC1,inactive
10,NC(=O)c1ccccc1-c1noc(-c2ccccc2F)n1,inactive
11,CN(Cc1cncn1C)c1ncnc2ccc(-c3ccc4c(c3)OCO4)cc12,inactive
12,O=C1CCc2cc(S(=O)(=O)Nc3ccc(Cl)c(Cl)c3)ccc2N1,inactive
13,CCC(C)N(C)C(=O)Cn1nc(-c2ccc(C)cc2)ccc1=O (stereo not given),inactive
14,FC(F)(F)c1ccccc1-c1nc(NCc2ccc(Cl)cc2)c2ccccc2n1,inactive
15,Cc1noc(C)c1-c1ccc2ncnc(NCc3cccc(-c4ccccc4)c3)c2c1,inactive
16,Cc1ccc(-c2ccc(=O)n(CC(=O)NCCc3ccc(O)cc3)n2)cc1,inactive
17,Cc1cc2c(s1)c1cnn(Cc3ccccc3Br)c(=O)c1n2C,inactive
18,COc1cc(O)c(C(CC(=O)N2CCCCCC2)c2ccc3c(c2)OCO3)c(OC)c1 (stereo not given),inactive
19,Clc1ccc(CN(CCCNc2ncnc(NCCCc3cnc[nH]3)n2)c2ccc(Br)cn2)cc1Cl,inactive
20,Cn1c2ccsc2c2cnn(Cc3ccccc3F)c(=O)c21,inactive

row,SMILES,Potency
1,O=C(O)c1ccc(S(=O)(=O)N[C@H](Cc2ccc([N+](=O)[O-])cc2)C(=O)O)cc1,inactive
2,Oc1ccc(COC2CCN(Cc3ccccc3)C2)c2cccnc12 (stereo not given),inactive
3,COc1cccc(OC2=NS(=O)(=O)c3ccccc32)c1,inactive
4,COc1ccc(C2Nc3ccccc3C(=O)N2Cc2ccccc2)cc1Oc1ccc(NC(C)=O)cc1 (stereo not given),inactive
5,Cc1ccc(CNc2ncnc3ccc(-c4ccc(C(=O)N(C)C)o4)cc23)o1,inactive
6,Cc1cccc(-c2ccc3ncnc(NCc4cc(C)cs4)c3c2)c1,inactive
7,COc1ccccc1-c1ccc(=O)n(CC(=O)NCCc2ccccc2)n1,inactive
8,CC(=O)N[C@@H](Cc1ccc(O)cc1)C(=O)N[C@H](C(=O)N[C@@H](C)C(=O)N[C@H](C#N)CC(=O)O)C(C)C,inactive
9,Cc1ccc(-c2ccc(CNc3nc(-c4ccccc4C(C)C)nc4ccccc34)cc2)cn1,inactive
10,O=S(=O)(Nc1ccc(-c2ccccc2)cc1)c1ccc(NCc2ccc(Br)cc2O)cc1,inactive
11,S=C(NCCCN(Cc1ccc(Cl)c(Cl)c1)c1ccc(Br)cn1)NCCc1cnc[nH]1,inactive
12,CC(=O)Nc1sc2c(c1-c1ccccc1)CCNC2,inactive
13,O=C1Cc2cc(S(=O)(=O)N3CCN(c4ccc(C(F)(F)F)cc4)CC3)ccc2N1,inactive
14,NNc1ccc(NC(=O)c2cccs2)cn1,inactive
15,CC(=O)Nc1sc2c(c1-c1nc(-c3ccccc3)cs1)CCN(C(C)C)C2,inactive
16,Cc1ccc(NS(=O)(=O)c2ccc3ccccc3c2)cc1C,inactive
17,Cc1csc(CNc2ncnc3ccc(-c4ccc5c(ccn5C)c4)cc23)c1,inactive
18,COc1ccccc1-c1ncc(C)c(NCc2ccc(-c3cccnc3)cc2)n1,inactive
19,Nc1cccc(OCCn2c(CCNC(=O)C3CCCCC3)nc3ccccc32)c1,inactive
20,Cc1ccc(NS(=O)(=O)c2ccc3c(c2)n(C)c(=O)n3C)cc1C,inactive

# Source: PubChem BioAssay (NCATS)
